Screening data from PubChem BioAssay.
Only some compounds are listed: those with a hit (about 1.9% of all), similar ones and a draw of the others.
sEH inhibitor – inhibitors of human soluble epoxide hydrolase. recombinant human sEH enzymatic activity assay. inhibition, % at 2 µM. actives 0.34% (n = 91,000). AID 707; in the data active = inhibition above about 80%
Target sequence (P34913 whole entry, looked up): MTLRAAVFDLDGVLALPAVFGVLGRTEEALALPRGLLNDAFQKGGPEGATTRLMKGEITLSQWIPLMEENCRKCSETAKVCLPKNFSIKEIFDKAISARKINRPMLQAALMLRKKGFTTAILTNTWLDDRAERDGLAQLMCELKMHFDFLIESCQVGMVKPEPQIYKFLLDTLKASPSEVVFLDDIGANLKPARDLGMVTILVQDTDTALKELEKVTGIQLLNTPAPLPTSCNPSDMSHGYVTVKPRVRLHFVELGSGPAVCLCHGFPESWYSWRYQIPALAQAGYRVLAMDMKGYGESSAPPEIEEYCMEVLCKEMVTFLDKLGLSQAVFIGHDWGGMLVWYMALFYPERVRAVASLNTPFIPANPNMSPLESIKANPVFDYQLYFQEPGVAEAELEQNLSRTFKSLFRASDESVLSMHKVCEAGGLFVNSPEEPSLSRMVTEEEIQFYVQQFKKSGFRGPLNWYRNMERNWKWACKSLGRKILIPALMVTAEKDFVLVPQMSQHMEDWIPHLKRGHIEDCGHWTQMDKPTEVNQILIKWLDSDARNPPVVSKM
Measles CPE – protection of cells from measles virus. actives 1.5% (n = 140,000). Measles virus-infected cells, CPE protection, absorbance. protection (pct of control), % at 4 µM. AID 841; in the data active = protection mostly above about 24%, no sharp cut-off; inactive = mostly below about 26%
sEH activator – activators of human soluble epoxide hydrolase; P34913; purified human sEH enzymatic activity, activator screen; activation, % at 2 µM; actives 0.04% (n = 91,000); AID 717; in the data active = activation above about 37%
sdo1 growth – compounds rescuing growth of sdo1-depleted yeast, bone marrow failure model. z-score at 10 µM. actives 0.21% (n = 140,000). S. cerevisiae sdo1-depleted JHY4D growth rescue, OD600 30 h; hits give high values; pdr5 snq2 efflux-pump mutant strain;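 active = z-score above 3 at both the 24 hr and the 30 hr optical density reads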
A number is an active result; – = inactive; · = no result shown.

SMILES	sEH inhibitor	Measles CPE	sEH activator	sdo1 growth
Cc1cccc(C)c1NC(=O)N1CCC(n2cnc3ccccc32)CC1	·	–	·	–
COc1ccc(Cc2nc(C(=O)Nc3ccc(Cl)cc3)cs2)cc1	–	–	–	–
CC(C)CNC(=O)c1coc(=O)c(Br)c1	–	–	–	–
O=C(NCCC1=CCCCC1)NC1CCCCC1	94	–	–	–
Cc1ccc(C2=[N+]([O-])C3(CCCCC/C3=N\O)N(O)C2(C)C)o1 (configuration not stated)	·	–	·	–
CC(C)(C)C(=O)Nc1cccc(-c2nc3ccccc3[nH]2)c1	–	–	–	–
O=C1c2ccccc2-c2cccc(C(=O)N3CCCCCC3)c21	·	29	·	–
CCOC(=O)N1CCN(C(=O)CN(c2ccc(OCc3ccccc3)cc2)S(C)(=O)=O)CC1	–	28	–	–
CC(C)NC(=O)C1CCCN(S(=O)(=O)c2cccs2)C1 (configuration not stated)	–	–	–	–
O=C(Cc1ccc2c(c1)OCCO2)N1CCN(S(=O)(=O)c2cccc(C(F)(F)F)c2)CC1	·	–	·	–
C/C(CC(=O)Nc1cc(C)cc(C)c1)=N\NC(=O)c1ccccn1	·	69	·	–
O=S1(=O)C=C(Oc2ccc3ccccc3c2)c2ccccc21	–	66.4	–	–
O=C(CCSc1ccccc1)Nc1ccccc1C(=O)N1CCCC1	·	–	·	–
Cc1sc2nc(C)n(/N=C/c3ccccc3)c(=O)c2c1C	–	–	38	–
Cc1cc(-c2n[nH]c(=S)o2)c(C)n1-c1ccccc1	–	–	–	–
O=C(O)c1ccc(COc2ccccc2[N+](=O)[O-])o1	·	–	·	–
CC(C)N(C(=O)c1ccc2nc3c4ccccc4c4ccccc4c3nc2c1)C(C)C	–	·	–	·
COC(=O)[C@@]1(Cc2ccccc2)[C@@H]2C(=CC(=O)[C@H]2CC(=O)C(=O)N(C)C)CN1C(=O)c1ccccc1	·	82	·	–
Cc1ccc(S(=O)(=O)/C(C#N)=C/c2c(N3CCN(C)CC3)nc3ccccn3c2=O)cc1	–	–	–	–
Cc1ccc(Cn2ccc(NC(=O)c3noc4c3CCCCC4)n2)cc1	·	62	·	–
O=C(NCCc1ccccc1)NC1CCCCC1	82	–	–	–
COc1ccc(N(CC(=O)Nc2cccc(C(C)=O)c2)S(C)(=O)=O)cc1OC	·	92	·	–
Cc1ccccc1C(=O)N/N=C/c1ccc([N+](=O)[O-])s1	–	44	–	–
CN(C)c1ccc(/C=[N+](\[O-])C2SC(=S)N(C)C2(C)C)cc1 (configuration not stated)	–	–	–	–
COc1nc(N(CC(N)=O)S(=O)(=O)c2ccccc2)nc(C)c1Cl	–	29	–	–
SMILES	sEH inhibitor	Measles CPE	sEH activator	sdo1 growth
CC1=Nn2c(nnc2-c2n[nH]c3c2CCC3)SC1	–	–	–	–
Cn1c(=O)c(C(=O)COC(=O)c2cc(C(F)(F)F)nc3ccccc23)c(N)n(Cc2ccccc2)c1=O	·	–	·	–
O=C1Nc2ccccc2N(O)N1c1cc(-c2cccc(Cl)c2)no1	–	33	–	–
CCCCCCS(=O)Cc1ccccc1 (configuration not stated)	·	35	·	–
CC(=O)c1ccc(NC(=O)C2Cc3ccccc3CN2C(=O)c2ccccc2)cc1 (configuration not stated)	·	–	·	–
CCCCNC(=O)CN(CCc1ccccc1)S(C)(=O)=O	–	–	–	–
CCOC(=O)CCSc1nc(-c2ccccc2)cc(C(F)(F)F)n1	–	–	–	–
O=C(c1cccc(F)c1)N1CCN(S(=O)(=O)c2ccccc2)CC1	–	–	–	–
Cc1ccc(NC(=O)CN(C)S(=O)(=O)c2cccc3cccnc23)cc1	–	49	–	–
O=C(CSc1nnc(-c2cccnc2)n1C1CCCCC1)NC1CCCCC1	–	–	–	–
CCCn1nnc(NC(=O)C(C)Oc2ccc(Cl)cc2Cl)n1 (configuration not stated)	–	47	–	–
CC(C)(C)n1nnnc1C(c1cccc(C(F)(F)F)c1)N1CCOCC1 (configuration not stated)	–	27	–	–
CCOc1ccc2nc(C)cc(Nc3ccc4c(c3)OCCO4)c2c1	–	–	–	–
Cc1cc(C)n(CC(=O)N/N=C/c2cc([N+](=O)[O-])ccc2O)n1	·	–	·	–
CCOC(=O)N1CCC(Nc2nc3ccccc3n3nnnc23)CC1	·	34.0	·	–
Cc1cc2cc(CNC(=O)NC3CCCCC3)ccc2[nH]1	90	–	–	–
COc1cc(OCC(N)=O)cc(OC)c1OC	·	–	·	–
Cc1ccc(OCc2ccc(C#N)cc2)c(C(=O)c2cc(C#N)c(=O)n(C3CC3)c2)c1	·	–	·	–
CCn1ncc(/C=N\NC(=O)Cc2ccc([N+](=O)[O-])cc2)c1C	·	46	·	–
O=C(Nc1ccc2oc(-c3ccccc3)nc2c1)c1cccnc1	–	59	–	–
CNC(=O)NC1CCCc2ccccc21 (configuration not stated)	–	23	–	–
O=C(NNc1nc(-c2ccccc2)c2cc(Br)ccc2n1)c1ccc(S(=O)(=O)N2CCOCC2)cc1	·	–	·	–
COC(=O)C1=C(C)NC(=O)C1(NC(=O)CN1CCCC1=O)C(F)(F)F (configuration not stated)	–	41	–	–
Cc1ccc(OCc2nnc(SCC(=O)O)n2N)cc1	–	40	–	–
CCOC(=O)c1sc(NC(=O)c2ccc(Cl)s2)cc1C	91.3	–	–	–
SMILES	sEH inhibitor	Measles CPE	sEH activator	sdo1 growth
O=C(NCCc1c[nH]c2ccccc12)c1cccnc1	–	74	–	–
O=C1CCCC(=NCc2ccco2)C1	·	36	·	–
COc1cc(/C=N/NC(=O)c2nc(C)cc(C)n2)ccc1O	–	–	–	–
C=CCNC(=O)c1onc(CSc2cc(C)ccc2C)c1C(=O)O	–	34	–	–
COc1ccccc1OC(=O)c1ccc(S(=O)(=O)N(C)C)cc1	–	44.4	–	–
O=C(CC1S/C(=N/N=C/C=C/c2ccccc2)NC1=O)Nc1ccc(Cl)c(Cl)c1 (configuration not stated)	·	–	·	–
Cc1noc(NS(=O)(=O)c2ccc(N/C=C\C(=O)c3ccncc3)cc2)c1C	–	–	–	–
CCC(=O)N/N=C/c1ccc(OS(=O)(=O)c2ccccc2)cc1	·	18	·	–
CCCc1[nH]nc2c1C(c1ccc(OC)c(CSC3=NCCS3)c1)C(C#N)=C(N)O2 (configuration not stated)	–	28	–	–
CC1(C)NC(=O)N(CC(O)COc2ccc(N3C(=O)c4ccccc4C3=O)cc2)C1=O (configuration not stated)	–	47	–	–
CCOc1ccc(OCc2ccc(C(=O)NCC3CCCO3)o2)cc1 (configuration not stated)	–	–	–	–
O=C(NNc1nc(-c2ccccc2)c2cc(Br)ccc2n1)c1ccc(S(=O)(=O)N2CCCCC2)cc1	·	47	·	–
O=C(CCCOc1ccccc1)Nc1ccc(Br)cc1	–	·	–	·
CCOC(=O)c1c(-c2ccccc2Cl)csc1NC(=O)CSc1nc(C)cc(=O)[nH]1	·	–	·	–
CCCc1[nH]nc2c1C(c1cc(OC)cc(OC)c1)C(C#N)=C(N)O2 (configuration not stated)	–	83	–	–
Cc1noc(C)c1COc1ccc(C(=O)OCC(=O)N2CC3(C)CC2CC(C)(C)C3)cc1 (configuration not stated)	–	51.2	–	–
Cc1ccc(C(=O)N2CCN(C3c4cccc5cccc(c45)C3NS(=O)(=O)c3ccccc3)CC2)cc1 (configuration not stated)	–	55	–	–
